A selection: hits, their analogues and other compounds. The true share with any hit is near 6.5%.
VACV Venus inh: vaccinia inhibition (Venus reporter); Vaccinia virus Venus reporter expression, fluorescence; Potency, µM (doses to about 36.5 µM), inactives show at the highest dose activity change, negative = inhibition, usual class: inhibitors; hit rate 0.46% among 330,000; calls by dose curve; tested in A549 cells; note: potency is the fitted concentration of half-maximal effect; nearly all actives have a fitted effect of over 30% in size
Lassa entry inh: inhibitors of Lassa virus binding or cell entry | Lassa virus pseudotype entry inhibition, cell reporter | Potency, µM (titrated, usually from 37.9 µM), for inactives: top-dose activity change, negative = inhibition, actives largely listed as inhibitors | hit rate 1.2% among 300,000 | AID 540256; calls by dose curve; tested in HEK293 cells; note: potency is the fitted concentration of half-maximal effect; nearly all actives have a fitted effect of over 50% in size
Marburg entry inh: Marburg virus entry inhibition; Marburg virus pseudotyped entry inhibition, cell reporter; Potency, µM (series often up to 37.8 µM), without a hit: at the highest dose activity change, negative = inhibition, usual class: inhibitors; hit rate 1.8% among 300,000; AID 540276; calls by dose curve; tested in HEK293 cells; note: potency is the fitted concentration of half-maximal effect
Vaccinia mCherry: vaccinia inhibition (mCherry reporter). Vaccinia virus mCherry reporter infection, fluorescence. Potency, µM (series often up to 36.5 µM), without a hit: top-dose activity change, negative = inhibition, usual class: inhibitors. hit rate 0.63% among 310,000; calls by dose curve; tested in A549 cells; note: potency is the fitted concentration of half-maximal effect; nearly all actives have a fitted effect of over 35% in size
HCMV antiviral: blocks human cytomegalovirus replication; HFF cells, HCMV-luciferase reporter, 72 h; hits give low values; activity change, negative = inhibition, % at 57.5 µM; hit rate 4.5% among 410,000; AID 1259415; in the data active = activity change below about -60%; inconclusive = no clear call, values can overlap the other calls; inactive = above about -39%
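Inhibition of viral replication was scored as loss of reporter luminescence in HFFs infected with HCMV-luciferase (MOI 1 PFU/cell) for 72 h; compounds tested at 2 doses, normalized to buffer and Salinomycin controls.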
FMDV inh: foot and mouth disease virus antiviral activity. hit rate 1.2% among 410,000. Potency, µM (titrated, usually from 57.9 µM), for inactives: at the top dose activity change, negative = inhibition, usual class: inhibitors. FMDV antiviral cell-based qHTS; calls by dose curve; tested in HEK293T cells; note: read-out not given here; potency is the fitted concentration of half-maximal effect; nearly all actives have a fitted effect of over 45% in size
* marks the source's active call; other numbers are inactive results; i = inactive; ? = inconclusive; . = not tested or not shown; + = active, no number; ! = not active in a repeat; [ ] = dose if it differs, or a comment. % is set by controls: 0 for no effect and ±100 for the full control effect.

SMILES	VACV Venus inh	Lassa entry inh	Marburg entry inh	Vaccinia mCherry	HCMV antiviral	FMDV inh
COc1ccc(C2=NCC(CSc3nnc(-c4ccc5c(c4)OCO5)o3)S2)cc1 (configuration not stated)	.	9%	?	.	0	?
Cc1ccc(S(=O)(=O)N(C)c2ccc(OCC(=O)Nc3nc4c(ccc5ccccc54)s3)cc2)cc1	-6%	2%	1.4µM*	i	24	3%
COC(=O)c1c(N)sc(C(=O)NCCc2ccccc2)c1C	-16%	?	5µM*	i	?	6.3µM*
COc1ccc(NC(=O)/C(C#N)=C/c2ccc(Sc3nncn3C)c([N+](=O)[O-])c2)cc1	-26%	4%[46.1 µM]	?	-17%	28	32µM*
O=C(N/N=C/c1c(O)ccc2ccccc12)C(=O)N1CCCC1	?	.	.	?	-75*	-12%
CC(=O)C1=C(O)C(=O)N(c2ccc(O)cc2)C1c1ccc(C)cc1 (configuration not stated)	-5%	-1%[46.1 µM]	6%[46.1 µM]	-3%	-12	-9%
CC(C)(C)c1csc(NNC(=O)c2ccc(Cl)cc2)n1	?	?	?	7.1µM*	-4	1%
Cc1ccc(Cl)cc1N1CCN(C(=O)CSc2nnc3n2C(C)(C)Cc2ccccc2-3)CC1	.	?	12µM*	.	-38	13µM*
Cc1ccc2nc(CSc3nnc4ccccn34)cc(=O)n2c1	-3%	17%	11%[46.1 µM]	1%	14	34%
COc1cccc(-c2c(C(=O)N/N=C(\C)c3cccs3)nnn2-c2nonc2N)c1	.	.	.	.	+	-16%
COc1ccc(-c2cnc3c(NC=O)cc(-c4ccc(F)cc4)cn23)cc1OC	?	.	.	11µM*	?	?
N#CC1c2ccccc2C=CN1C(=O)N(c1ccccc1)c1ccccc1 (configuration not stated)	-29%	?	?	?	-15	32µM*
O=c1cc(N2CCOCC2)oc2c(-c3ccccc3)cccc12	?	-18%	0.32µM*!	-23%	.	-23%
C=Cc1ccc(Cn2c(C)c(C(=O)NCc3cccc(C(F)(F)F)c3)sc2=O)cc1	6%	.	.	i	2	-12%
C[C@H]1CCC2[C@](C)(CO)[C@@H](O)CC[C@]2(C)[C@@]12CCC(CO)(CCO)O2 (some centres not stated)	-7%	-1%[46.1 µM]	19%[46.1 µM]	-10%	29	-15%
COCC(C)n1c(SCc2cc(=O)n3cc(C)ccc3n2)nc2ccccc2c1=O (configuration not stated)	4%	6.3µM*	5µM*	-10%	-61*	-29%
CCOC(=O)c1cnn(-c2ccc(C(=O)Nc3cccc(C(C)=O)c3)cc2)c1N	-8%	7%[46.1 µM]	.	-9%	7	-19%
COc1ccccc1NCc1nnc2n1CCCCC2	-1%	22%[46.1 µM]	.	-3%	-13	-22%
S=C(NCCc1ccccc1)N/N=C/c1cccc(Cl)c1Cl	-29%	5%	?	-16%	-16	-3%
CC(=O)Nc1ccc(Nc2nc(C)c([N+](=O)[O-])c(N(C)c3ccccc3)n2)cc1	-8%	?	-16%	-13%	?	32µM*
CC(C)(C)N1CC(c2nc3ccccc3n2Cc2ccc(Cl)cc2)CC1=O (configuration not stated)	.	3%	?	.	-1	-24%
CN(C)S(=O)(=O)c1ccc(Cl)c(NC(=O)CN2CCc3ccccc3C2)c1	-1%	?	?	-13%	-64*	-9%
C[C@H](CO)N1C[C@H](C)[C@H](CN(C)C(=O)Nc2ccc(F)cc2)Oc2ncc(Br)cc2C1=O	.	.	.	.	9	.
Cc1cccc(C)c1NC(=O)C1(C)CSCC(=O)N1C1CCN(Cc2ccccc2)CC1 (configuration not stated)	-2%	.	.	-19%	-68*	-12%
CN1CCN(CCOCCOc2ccc(Br)cc2Cl)CC1	.	.	.	.	15	-25%
SMILES	VACV Venus inh	Lassa entry inh	Marburg entry inh	Vaccinia mCherry	HCMV antiviral	FMDV inh
COc1ccc(Nc2ncnc3ccc(C)cc23)cc1	.	.	.	.	-72*	15%
O=S1(=O)CCSC[C@@H](CN2CCN(c3ccccc3)CC2)N1	.	.	.	.	8	.
COc1ccc(NC(=O)C2Cc3c(-c4ccc5c(c4)OCO5)ccnc3O2)cc1OC (configuration not stated)	?	.	.	-20%	-90*	11µM*
CCNC(=O)C1(C)CCN(C(=O)c2ccc(C)c(F)c2)C1 (configuration not stated)	-6%	.	.	i	15	0%
Cc1cccc(OCC(=O)NNC(=O)c2cccs2)c1	-10%	-15%	7%[46.1 µM]	i	-38	-8%
Cc1ccn(-c2ccc([N+](=O)[O-])cc2)n1	.	-11%	15%	.	-88*	4%
Cn1nnnc1Sc1c(Cl)cccc1[N+](=O)[O-]	-29%	3%	9%	-29%	-91*	1%
Cc1ccc(CN2CCc3nnc(C(C)NC(=O)c4cc(F)ccc4F)n3CC2)o1 (configuration not stated)	0%	.	.	i	.	-6%
COc1cccc(CN2CC3(CCN(C)CC3)c3c(n(C)c4cc(OC)ccc34)[C@H]2CO)c1	.	.	.	.	-14	.
O=C(O)CC1(c2ccccc2)C(=O)c2ccccc2C1=O	.	0%	10%	.	3	5%
COC(=O)CNc1nc(-c2cccnc2)nc2ccccc12	-17%	19%	0%	-17%	-3	-27%
Cn1nnnc1SCc1ccc([N+](=O)[O-])cc1	-12%	9%	3%	-8%	-10	-2%
Cc1ccc(Nc2nc(N/N=C/c3c[nH]c4ccccc34)nc(N3CCOCC3)n2)cc1	?	15µM*	0.21µM*	?	3	?
C/C(=N\NC(=O)c1cc(-c2cccc([N+](=O)[O-])c2)n[nH]1)c1ccccc1O	?	?	?	10µM*	39	-19%
O=[N+]([O-])c1cc2oc3c(c2c(C=NCc2ccccc2)c1O)CCCC3	-2%	?	8%	-15%	21	0%
CNS(=O)(=O)/C=C/c1ccccc1	-8%	20%	?	-13%	-72*	13%
O=C(c1ccoc1)N1CCN(c2cc(-c3ccccc3)nc3cc(-c4ccccc4)nn23)CC1	?	.	.	?	-98*	35µM*
O=[N+]([O-])c1oc2ccc3ccccc3c2c1CCO	10µM*	-22%[46.1 µM]	?	?	-102*	-11%
